Test results taken from PubChem BioAssay AID1159580 (chemical genetic matrix, 2015).
“And” between values parts separate entries of the source, which are not always exact repeats. Identical values can stand only once. About 2,000 (36%) of roughly 5,500 compounds were called active. Another 18% or so got no clear call; they are omitted. No stated cut-off is given here; in the data, active means normalized growth mostly below about 0.91 (no sharp cut-off); inconclusive means no clear call, values can overlap the other calls; inactive means mostly above about 0.92. This is one part of the list.

Assay: chemical genetic growth profiling, strain panel (AID 1159580);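 further: tested at 20 µM; growth read once vehicle control cultures reached saturation at 30 °C; 1 = growth at the plate median or of vehicle wells; lower values mean less growth of the strain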
Conditions: growth OD

Measured: normalized growth

NNCCc1ccccc1
inactive: S. cerevisiae deletion strains, locus YJR066W, strain TOR1, hits give low values 0.945 | S. cerevisiae deletion strains, locus YJR075W, strain HOC1, hits give low values 0.986 | S. cerevisiae deletion strains, locus YKL009W, strain mrt4, hits give low values 0.995 | S. cerevisiae deletion strains, locus YKL068W, hits give low values 0.986 | S. cerevisiae deletion strains, locus YKL085W, strain MDH1 (second series), hits give low values 0.998 | S. cerevisiae deletion strains, locus YKL085W, strain MDH1, hits give low values 0.998 | S. cerevisiae deletion strains, locus YKL160W, strain elf1, hits give low values 1 | S. cerevisiae deletion strains, locus YKL190W, strain CNB1, hits give low values 0.966 | S. cerevisiae deletion strains, locus YKR001C, strain vps1, hits give low values 0.992 | S. cerevisiae deletion strains, locus YKR026C, strain gcn3, hits give low values 1.01 | S. cerevisiae deletion strains, locus YKR091W, strain srl3, hits give low values 1.01 | S. cerevisiae deletion strains, locus YLL001W, strain dnm1, hits give low values 1 | S. cerevisiae deletion strains, locus YLL026W, hits give low values 1 | S. cerevisiae deletion strains, locus YLL041C, strain sdh2, hits give low values 1 | S. cerevisiae deletion strains, locus YLR027C, strain aat2, hits give low values 1.01 | S. cerevisiae deletion strains, locus YLR039C, strain RIC1, hits give low values 0.897 | S. cerevisiae deletion strains, locus YLR058C, strain SHM2, hits give low values 0.974 | S. cerevisiae deletion strains, locus YLR102C, strain apc9, hits give low values 0.991 | S. cerevisiae deletion strains, locus YLR113W, strain HOG1, hits give low values 0.987 | S. cerevisiae deletion strains, locus YLR221C, strain rsa3, hits give low values 1.01 | S. cerevisiae deletion strains, locus YLR258W, strain gsy2, hits give low values 1.01 | S. cerevisiae deletion strains, locus YLR262C, strain YPT6 (second series), hits give low values 0.969 | S. cerevisiae deletion strains, locus YLR262C, strain YPT6, hits give low values 0.858 | S. cerevisiae deletion strains, locus YLR268W, strain sec22, hits give low values 1.05 | S. cerevisiae deletion strains, locus YLR320W, strain mms22, hits give low values 1.02 | S. cerevisiae deletion strains, locus YLR330W, strain CHS5, hits give low values 0.994 | S. cerevisiae deletion strains, locus YLR342W, strain FKS1 (second series), hits give low values 0.997 | S. cerevisiae deletion strains, locus YLR342W, strain FKS1, hits give low values 1.02 | S. cerevisiae deletion strains, locus YLR357W, strain rsc2, hits give low values 0.969 | S. cerevisiae deletion strains, locus YLR370C, strain arc18, hits give low values 1.01 | S. cerevisiae deletion strains, locus YLR371W, strain rom2, hits give low values 0.966 | S. cerevisiae deletion strains, locus YLR384C, strain iki3, hits give low values 1.01 | S. cerevisiae deletion strains, locus YLR418C, strain cdc73, hits give low values 0.965 | S. cerevisiae deletion strains, locus YML016C, strain PPZ1, hits give low values 0.989 | S. cerevisiae deletion strains, locus YML032C, strain rad52, hits give low values 0.996 | S. cerevisiae deletion strains, locus YML120C, strain ndi1, hits give low values 1.01 | S. cerevisiae deletion strains, locus YML124C, strain tub3, hits give low values 0.986 | S. cerevisiae deletion strains, locus YMR058W, strain fet3, hits give low values 1 | S. cerevisiae deletion strains, locus YMR078C, strain ctf18, hits give low values 0.969 | S. cerevisiae deletion strains, locus YMR125W, strain sto1, hits give low values 0.999 | S. cerevisiae deletion strains, locus YMR129W, hits give low values 1 | S. cerevisiae deletion strains, locus YMR205C, strain PFK2, hits give low values 1.02 | S. cerevisiae deletion strains, locus YMR223W, strain ubp8, hits give low values 0.95 | S. cerevisiae deletion strains, locus YMR231W, strain pep5, hits give low values 1.01 | S. cerevisiae deletion strains, locus YMR263W, strain SAP30, hits give low values 1 | S. cerevisiae deletion strains, locus YMR307W, strain GAS1, hits give low values 1 | S. cerevisiae deletion strains, locus YNL067W, strain RPL9B, hits give low values 0.981 | S. cerevisiae deletion strains, locus YNL071W, strain lat1, hits give low values 1.01 | S. cerevisiae deletion strains, locus YNL128W, strain TEP1, hits give low values 1.01 | S. cerevisiae deletion strains, locus YNL153C, strain GIM3, hits give low values 0.99 | S. cerevisiae deletion strains, locus YNL175C, strain NOP13, hits give low values 1 | S. cerevisiae deletion strains, locus YNL183C, strain NPR1, hits give low values 0.958 | S. cerevisiae deletion strains, locus YNL197C, strain WHI3, hits give low values 0.996 | S. cerevisiae deletion strains, locus YNL209W, strain ssb2, hits give low values 1 | S. cerevisiae deletion strains, locus YNL224C, strain SQS1, hits give low values 0.99 | S. cerevisiae deletion strains, locus YNL233W, strain BNI4, hits give low values 0.999 | S. cerevisiae deletion strains, locus YNL248C, strain rpa49, hits give low values 1.02 | S. cerevisiae deletion strains, locus YNL250W, strain rad50, hits give low values 0.983 | S. cerevisiae deletion strains, locus YNL271C, strain bni1, hits give low values 0.994 | S. cerevisiae deletion strains, locus YNL298W, strain CLA4, hits give low values 0.997 | S. cerevisiae deletion strains, locus YNL307C, strain MCK1, hits give low values 0.987 | S. cerevisiae deletion strains, locus YNL322C, strain KRE1 (second series), hits give low values 1.02 | S. cerevisiae deletion strains, locus YNL322C, strain KRE1, hits give low values 0.988 and 0.996 | S. cerevisiae deletion strains, locus YNR049C, strain mso1, hits give low values 1.01 | S. cerevisiae deletion strains, locus YNR052C, strain pop2, hits give low values 0.991 | S. cerevisiae deletion strains, locus YOL006C, strain TOP1, hits give low values 0.983 | S. cerevisiae deletion strains, locus YOL012C, strain htz1 0.89 | S. cerevisiae deletion strains, locus YOL147C, strain pex11, hits give low values 0.986 | S. cerevisiae deletion strains, locus YOR001W, strain rrp6, hits give low values 1.01 | S. cerevisiae deletion strains, locus YOR061W, strain CKA2, hits give low values 0.964 | S. cerevisiae deletion strains, locus YOR069W, strain VPS5, hits give low values 0.993 | S. cerevisiae deletion strains, locus YOR070C, strain gyp1, hits give low values 1 | S. cerevisiae deletion strains, locus YOR080W, strain dia2, hits give low values 1.01 | S. cerevisiae deletion strains, locus YOR083W, strain WHI5 (second series), hits give low values 1 | S. cerevisiae deletion strains, locus YOR083W, strain WHI5, hits give low values 0.988 | S. cerevisiae deletion strains, locus YOR106W, strain vam3, hits give low values 1.02 | S. cerevisiae deletion strains, locus YOR136W, strain idh2, hits give low values 0.973 | S. cerevisiae deletion strains, locus YOR144C, strain elg1, hits give low values 0.987 | S. cerevisiae deletion strains, locus YOR184W, strain ser1, hits give low values 0.981 | S. cerevisiae deletion strains, locus YOR231W, strain MKK1, hits give low values 0.982 | S. cerevisiae deletion strains, locus YOR265W, strain rbl2, hits give low values 1 | S. cerevisiae deletion strains, locus YOR270C, strain vph1, hits give low values 1.11 | S. cerevisiae deletion strains, locus YOR290C, strain snf2, hits give low values 1 | S. cerevisiae deletion strains, locus YOR316C, strain cot1, hits give low values 0.984 | S. cerevisiae deletion strains, locus YPL051W, strain arl3, hits give low values 1.01 | S. cerevisiae deletion strains, locus YPL078C, strain atp4, hits give low values 1 | S. cerevisiae deletion strains, locus YPL106C, strain sse1, hits give low values 0.977 | S. cerevisiae deletion strains, locus YPL240C, strain hsp82, hits give low values 1 | S. cerevisiae deletion strains, locus YPL241C, strain CIN2, hits give low values 0.994 | S. cerevisiae deletion strains, locus YPL256C, strain CLN2, hits give low values 0.958 | S. cerevisiae deletion strains, locus YPR119W, strain clb2, hits give low values 0.981 | S. cerevisiae deletion strains, locus YPR141C, strain kar3, hits give low values 0.968 | S. cerevisiae deletion strains, locus YPR163C, strain tif3, hits give low values 0.989 | S. cerevisiae deletion strains, locus YPR167C, strain met16, hits give low values 0.985 | S. cerevisiae deletion strains, strain wtn01, hits give low values 0.992 | S. cerevisiae strains, strain wild type, hits give low values 0.981
